Assay outcomes (PubChem BioAssay)
TGFb SMAD3 inh: qHTS for Inhibitors of TGF-b. HepG2 CAGA-GFP TGF-b/SMAD3 reporter, GFP fluorescence, 18 h; TGF-beta stimulated, 500 pg/mL final. Potency, µM (top dose mostly 46.1 µM), without a hit: at the top dose activity, negative = inhibition, hits mostly inhibitors. actives 1.2% (n = 410,000). AID 588855, 2011; also: potency is read from the fitted curve at half-maximal effect; % is scaled to controls: 0 for no effect and ±100 for the full control effect; nearly all actives have a fitted effect of over 65% in size
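HEPG2 CAGA-GFP cells (1000/well, DMEM with 1% FBS) were pre-incubated 2 h at 37 degrees C, given compound by pin tool, then stimulated with TGF-beta at 500 pg/mL final for 18 h before per-cell GFP fluorescence imaging.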
TDP1 cell CPT: qHTS for Inhibitors of human tyrosyl-DNA phosphodiesterase 1 (TDP1): qHTS in cells in presence of CPT. chicken DT40 Tdp1-/-;hTDP1 cells + 20 nM CPT, ATP luminescence, 48 h. Potency, µM (titrated, usually from 46.2 µM), without a hit: top-dose activity change, negative = growth inhibition, usual class: inhibitors. actives 12% (n = 420,000); also: potency is read from the fitted curve at half-maximal effect; % is scaled to controls: 0 for no effect and ±100 for the full control effect; nearly all actives have a fitted effect of over 55% in size
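Cell growth measured by CellTiter-Glo luminescence after a minimum 48 h, 37 C compound exposure with 20 nM CPT in Tdp1-knockout DT40 cells stably expressing hTDP1, seeded 400/well; qHTS titration format.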
TDP1 inh: qHTS Assay for Inhibitors of Tyrosyl-DNA Phosphodiesterase (TDP1). Tyrosyl-DNA phosphodiesterase 1 (Homo sapiens), Q9NUW8. recombinant TDP1, AlphaScreen DNA substrate cleavage. Potency, µM (doses to about 130 µM), inactives show at the highest dose activity change, negative = inhibition, hits mostly inhibitors. actives 0.28% (n = 350,000). AID 485290, 2010; also: potency is read from the fitted curve at half-maximal effect; % is scaled to controls: 0 for no effect and ±100 for the full control effect; nearly all actives have a fitted effect of over 40% in size
Target sequence (Q9NUW8 whole entry, looked up): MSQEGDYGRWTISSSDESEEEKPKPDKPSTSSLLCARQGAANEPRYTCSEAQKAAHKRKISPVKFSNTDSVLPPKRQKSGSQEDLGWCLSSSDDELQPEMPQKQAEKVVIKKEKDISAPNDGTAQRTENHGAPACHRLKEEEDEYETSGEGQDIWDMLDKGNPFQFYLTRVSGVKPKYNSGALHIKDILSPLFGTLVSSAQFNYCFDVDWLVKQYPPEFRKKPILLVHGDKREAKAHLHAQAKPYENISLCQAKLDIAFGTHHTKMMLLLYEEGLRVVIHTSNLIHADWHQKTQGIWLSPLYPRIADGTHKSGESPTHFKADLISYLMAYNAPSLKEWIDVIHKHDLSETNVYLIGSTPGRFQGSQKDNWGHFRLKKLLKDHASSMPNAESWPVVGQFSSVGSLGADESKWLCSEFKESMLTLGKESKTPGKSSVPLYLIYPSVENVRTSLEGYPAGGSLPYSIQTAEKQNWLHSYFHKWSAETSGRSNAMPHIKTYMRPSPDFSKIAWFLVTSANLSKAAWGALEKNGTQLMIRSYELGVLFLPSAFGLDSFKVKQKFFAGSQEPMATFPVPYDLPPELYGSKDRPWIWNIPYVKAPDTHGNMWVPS
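Steps: enzyme plus compound, 15 min RT; add biotin/phosphotyrosine-FITC oligonucleotide (15 nM final), react 5 min; add donor/acceptor beads (10 ug/ml final), 10 min; read AlphaScreen. Tdp1 at 1 nM final.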
TDP1 cell noCPT: qHTS for Inhibitors of human tyrosyl-DNA phosphodiesterase 1 (TDP1): qHTS in cells in absence of CPT | DT40 Tdp1-/- hTDP1 cells, no CPT, ATP luminescence, 48 h | actives 15% (n = 420,000) | Potency, µM (titrated, usually from 46.2 µM), for the others: at the highest dose activity change, negative = growth inhibition, hits mostly inhibitors | AID 686978, 2013; also: potency is read from the fitted curve at half-maximal effect; % is scaled to controls: 0 for no effect and ±100 for the full control effect; nearly all actives have a fitted effect of over 55% in size
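Chicken DT40 Tdp1-/- cells stably complemented with human TDP1 were seeded at 400 cells/well with DMSO in place of 20 nM camptothecin. After compound pinning, cells grew at least 48 hr at 37 °C; viability read by CellTiter-Glo luminescence.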
IL-1B inflam inh: qHTS for Inhibitors of Inflammasome Signaling: IL-1-beta AlphaLISA Primary Screen; actives 4.7% (n = 360,000); activity change, % at 57.5 µM; THP-1 LPS/ATP IL-1B secretion, AlphaLISA, 16 h; stronger effect = lower value; in the data active = activity change below about -50%; inconclusive = mostly about -30% to -49%; also: % is scaled to controls: 0 for no effect and ±100 for the full control effect
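THP-1 cells pretreated 1 hr with compounds (up to 57.5 uM final), then stimulated with LPS (250 ng/mL final) plus ATP (1.25 mM final); secreted IL-1B measured by AlphaLISA after 16 hr, decreased signal indicating inhibition.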
HepG2 viability: qHTS for Inhibitors of TGF-b: Cytotox Counterscreen | HepG2 CAGA-GFP viability, ATP luminescence, 18 h | Potency, µM (series often up to 46.1 µM), inactives show top-dose activity change, negative = cytotoxicity, most hits filed as cytotoxic | actives 0.76% (n = 410,000); also: potency is read from the fitted curve at half-maximal effect
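HepG2 CAGA-GFP cells (1000/well, DMEM with 1% FBS) received compound, then TGF-beta at 500 pg/mL final, and were incubated 18 hours at 37 degrees C. Viability was read by CellTiter-Glo luminescence. Media-only wells were set as complete cell-killing and DMSO as no toxicity.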
* marks the source's active call; other numbers are inactive results; u = inconclusive; x = not tested or not shown; ! = a repeat was not active; [ ] = dose if it differs, or a comment. This is a sample that favours compounds with a hit; in the whole collection about 18% have one here. Unless noted, calls follow the shape of the dose curve; as a rule, active = well fitted curve in the direction sought with a large enough effect; inconclusive = small, poorly fitted or top-dose-only effect, or another doubt; inactive = no such curve, though single readings can be large; an effect the other way counts as inactive or inconclusive.

SMILES	TGFb SMAD3 inh	TDP1 cell CPT	TDP1 inh	TDP1 cell noCPT	IL-1B inflam inh	HepG2 viability
O=C(NCC(c1ccco1)N1CCCC1)c1cccc(S(=O)(=O)N2CCc3ccccc32)c1 (stereo unspecified)	-11.5%	18.4µM*	x	9.2µM*	-9.9	-6.0%
O=C1C(=Cc2cn(-c3ccccc3)nc2-c2ccc(OCc3ccc(Cl)cc3)cc2)SC(=S)N1CCS(=O)(=O)O	-13.6%	u	x	u	u	-14.3%
COC(=O)C1=C(c2cccc(C#N)c2)C[C@@H]2CC[C@H]1N2C(=O)N1CCc2cc(OC)c(OC)cc2C1	-5.2%	u	4.3%	u	4.4	-30.2%
O=C(Nc1ccc(Cl)c(C(F)(F)F)c1)[C@@H]1CC=C[C@@H]2CCN(Cc3ccccc3)C(=O)[C@@H]21	-0.8%	u	x	u	-15.6	-5.0%
N#CC(c1ccc(Cl)nn1)c1c(F)cccc1Cl (stereo unspecified)	6.5%	7.0%	2.7%	u	-15.5	-0.8%
O=C(Cn1ncc2c3ccccc3n(Cc3ccccc3)c2c1=O)N1CCC2(CC1)OCCO2	x	x	4.4%	x	x	x
COC(=O)C1=C(c2cc3ccccc3s2)C[C@@H]2CC[C@H]1N2C(=O)N1CCC(C)CC1	u	5.17µM*	x	2.59µM*	-19.1	0.9%
CC(=O)N1N=C(c2cccnc2)CC1c1ccccc1O (stereo unspecified)	u	-11.7%	x	-10.7%	97.3	10.1%
CCOC(=O)c1ccc(NC(=O)CSc2nc3c(cc2C#N)N2CCC3CC2)cc1	7.0%	x	0.6%	x	x	-21.4%
COc1ccc(C2C3C=CC(C3)C2C(=O)O)cc1 (stereo unspecified)	-9.7%	-10.9%	x	-8.0%	4.6	-16.6%
COC(=O)C1=C(c2ccc(C(C)=O)cc2)C[C@@H]2CC[C@H]1N2C(=O)N1CCOCC1	8.2%	-22.4%	3.2%	u	12.8	-7.2%
C=C1[C@@H]2C[C@]3(C(CC2=O)[C@]24C5C[C@H]3[C@H]2N(CC)C[C@]5(C)CC[C@@H]4O)[C@@H]1O (stereo partly specified)	x	x	8.2%	x	x	x
CCCn1c2ccccc2c2nnc(SCC(=O)Nc3cccc(C(C)=O)c3)nc21	-23.1%	u	-1.1%	14.6µM*	x	10.4%
CC(C)C[C@H](NC(=O)[C@H](Cc1ccccc1)NC(=O)CNC(=O)[C@@H](COC(C)(C)C)NC(=O)[C@@H](N)Cc1ccc(O)cc1)C(=O)N[C@H](C(=O)O)[C@@H](C)OC(C)(C)C	x	x	10.8%	x	x	x
Cc1ccc(-c2cc(-c3ccccc3)cc(-c3ccccc3)[n+]2-c2ccccc2)cc1	5.62µM*	1.64µM*	1.4%	0.92µM*	-100.4*	-64.5%
O=c1[nH]c2ccccc2n1C1CCN(C(CCc2ccccc2)c2nnnn2C2CCCC2)CC1 (stereo unspecified)	u	18.4µM*	x	16.4µM*	-55.2*	-29.7%
N#Cc1cccc(NC(=O)c2sc3nc4c(cc3c2N)N2CCC4CC2)c1	-9.2%	4.11µM*	0.0%	13µM*	x	-26.1%
O=C(Nc1ccc(Oc2ccc(Cl)cc2)c(Cl)c1)c1cc(I)cc(I)c1O	-4.2%	u	12.6%	u	12.5	-8.9%
COC(=O)Nc1cccc(OC(=O)Nc2cccc(C)c2)c1	x	x	-13.2%	x	x	x
O=C(CSc1oc(-c2ccccc2)nc1S(=O)(=O)c1ccc(Cl)cc1)Nc1ccc(F)cc1	5.8%	10.3µM*	8.8%	u	x	-12.7%
COC1C=CC23c4cc5c(cc4CN(CC2O)C3C1)OCO5 (stereo unspecified)	x	2.06µM*	x	1.3µM*	x	x
Cc1ccccc1-n1c(O)c(/C=C/C=Nc2ccccc2)c(=O)[nH]c1=O	163.7%	-0.2%	0.0%	-0.5%	12.4	7.2%
COC(=O)NC(=S)Nc1ccccc1NC(=S)NC(=O)OC	-3.7%	20.6µM*!	9.3%[56.1 µM]	u	18.5	-0.3%
CN(C[C@H](Cc1ccccc1)N(C[C@H](c1ccccc1)N(CCc1ccccc1)N=O)N=O)N=O	-1.4%	u	3.8%	16.4µM*	-17.6	-2.4%
CC(=O)O[C@H]1C2[C@@H](OC(=O)Cc3ccccc3)[C@@H](C)C[C@]2(OC(C)=O)C(=O)/C(C)=C/[C@@H]2[C@H](CC[C@@]13CO3)C2(C)C (stereo partly specified)	x	x	8.9%	x	x	x
SMILES	TGFb SMAD3 inh	TDP1 cell CPT	TDP1 inh	TDP1 cell noCPT	IL-1B inflam inh	HepG2 viability
CCN1C[C@]2(COC)CC[C@H](OC)[C@@]34C5C[C@@H]6[C@@H](OC)C[C@@]7(OCO[C@@]7([C@@H](O)C23)[C@@H]14)C5[C@H]6OC (stereo partly specified)	x	0.5%	4.9%	0.3%	x	x
O=C1OC(=O)c2ccccc21	x	x	16.6%	x	x	x
CC1C(OC(=O)CCC(=O)NC(C)(C)CO)O[C@H]2OC3(C)CC[C@H]4[C@H](C)CCC1C24OO3 (stereo partly specified)	11.3%	0.82µM*	x	0.0366µM*	-68.2*	-27.2%
CCN(CC)CCCCN1c2ccccc2Oc2ccc(Cl)cc21	x	x	15.4%	x	x	x
COC(=O)C1=C(c2ccc(F)cc2F)C[C@@H]2CC[C@H]1N2C(=O)NCCOc1ccccc1	5.5%	23.1µM*	-4.5%	u	-11.1	3.8%
CC12CCC3c4ccc(OP(=O)(N5CC5)N5CC5)cc4CCC3C1CCC2=O (stereo unspecified)	5.3%	14.6µM*	x	13µM*	40.0	-3.4%
CCCCCCCCCc1ccc(OCCOCCO)cc1	x	2.99µM*	x	2.99µM*	x	x
CCOc1ccc(NC(=O)c2ccc(NC(=O)COC(=O)Cc3ccccc3)cc2)cc1	-5.4%	-5.9%	5.4%	-1.9%	-11.7	12.1%
Cc1ccc(Sc2ccc(N3CCCC(C(=O)Nc4ccc(Cl)cc4)C3)nn2)cc1 (stereo unspecified)	u	u	3.6%	u	x	-16.1%
COCCCNC(=O)c1c(NC(=O)c2ccccc2Cl)n(Cc2ccccc2)c2nc3ccccc3nc12	-2.7%	-5.2%	-2.1%	-14.3%	-4.2	23.9%
COC(=O)C1=C(c2ccc(OC(F)(F)F)cc2)C[C@@H]2CC[C@H]1N2C(=O)N1CCOCC1	-13.1%	2.59µM*	0.3%	1.84µM*	0.0	-25.1%
COC(=O)C1=C(c2cccc(C#N)c2)C[C@@H]2CC[C@H]1N2C(=O)N1CCCC1	-0.4%	u	0.5%	18.4µM*	35.1	-0.2%
CC(C)[C@H]1CC2C3CC=C4C[C@@H](O)CC[C@]4(C)C3CC[C@]2(C)[C@H]1O (stereo partly specified)	13.3%	-29.2%	-0.8%	u	-21.1	-14.6%
CC(C)(O)[C@@H]1[C@H]2OC(=O)[C@@H]1[C@]1(O)C[C@H]3O[C@]34C(=O)O[C@H]2[C@]14C	x	13.0%	x	2.3%	x	x
Cc1ccc(C)c(CN2C(=O)c3ccccc3Sc3ccc(C(=O)N4CCC5(CC4)OCCO5)cc32)c1	u	u	5.2%	20.6µM*	x	-34.4%
O=C(Cn1ncc2c3ccccc3n(Cc3ccccc3F)c2c1=O)N1CCC2(CC1)OCCO2	-10.7%	23.1µM*	6.6%	11.6µM*	u	8.0%
Cn1c(=O)c2c(-c3ccccc3)n3c(c2n(C)c1=O)C(c1ccco1)Nc1ccccc1-3 (stereo unspecified)	1.1%	u	0.0%	u	x	1.5%
